# A selection: hits, their analogues and other compounds. The true share with any hit is near 0.84%.
# PPARg SRC3 recr: PPARgamma-driven SRC-3 recruitment agonism. P37231. biochemical PPARgamma/SRC-3 coactivator recruitment assay. activation, % at 8 µM. hit rate 0.26% among 200,000. AID 731; in the data active = activation above about 23%
# Target sequence (P37231 whole entry, looked up): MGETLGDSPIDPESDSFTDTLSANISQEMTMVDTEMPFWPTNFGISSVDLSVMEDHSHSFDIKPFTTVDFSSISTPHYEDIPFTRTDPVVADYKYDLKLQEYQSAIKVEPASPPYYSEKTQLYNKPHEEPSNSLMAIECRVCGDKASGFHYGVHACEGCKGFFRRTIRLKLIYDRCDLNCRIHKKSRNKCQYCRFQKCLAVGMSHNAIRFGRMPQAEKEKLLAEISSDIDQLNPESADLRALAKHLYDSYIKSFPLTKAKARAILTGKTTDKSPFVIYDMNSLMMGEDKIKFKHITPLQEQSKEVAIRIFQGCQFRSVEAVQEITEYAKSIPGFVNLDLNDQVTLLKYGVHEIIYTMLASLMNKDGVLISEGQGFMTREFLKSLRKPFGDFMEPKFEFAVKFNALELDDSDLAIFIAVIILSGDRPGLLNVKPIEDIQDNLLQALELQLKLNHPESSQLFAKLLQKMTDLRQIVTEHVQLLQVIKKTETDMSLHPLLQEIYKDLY
# SRC2 TRFRET art: TR-FRET artefact, counter-screen to PPARgamma/SRC-2 agonist assay; AID 1049; TR-FRET ratio at 8 µM; active compounds read high; hit rate 0.4% among 200,000
# SRC3 TRFRET art: flags TR-FRET format artefacts in PPARgamma SRC-3 recruitment agonist screen; TR-FRET artefact counter-screen, PPARgamma/SRC-3 format; active compounds read high; TR-FRET ratio at 8 µM; hit rate 0.39% among 99,000
# SRC1 TRFRET art: TR-FRET artefact, counter-screen to PPARgamma/SRC-1 agonist assay; TR-FRET detection artefact counter-screen, emission ratio; active compounds read high; TR-FRET ratio at 8 µM; hit rate 0.34% among 99,000; AID 1051; in the data active = TR-FRET ratio above about 2300
# PPARg SRC-2 ag: promotes SRC-2 coactivator recruitment by human PPARgamma. P37231. PPARgamma LBD-SRC-2 recruitment, biochemical. activation, % at 8 µM. hit rate 0.34% among 200,000. AID 1032; in the data active = activation above about 22%
# PPARg SRC-1 ag: promotes SRC-1 coactivator recruitment by human PPARgamma | P37231 | PPARgamma-SRC-1 coactivator recruitment biochemical assay | activation, % at 8 µM | hit rate 0.41% among 200,000 | AID 631; in the data active = activation above about 19%
# A number is an active result; – = inactive; · = no result given. Rule as the data show it, unless noted: active = TR-FRET ratio above about 2000; inactive = the rest.
SMILES,PPARg SRC3 recr,SRC2 TRFRET art,SRC3 TRFRET art,SRC1 TRFRET art,PPARg SRC-2 ag,PPARg SRC-1 ag
CCCC(=O)Nc1ccc(C(=O)n2ccc(C)n2)cc1,–,–,–,–,–,–
CN(C)CCCN(C(=O)c1ccc(N2C(=O)CCC2=O)cc1)c1nc2c(F)cccc2s1,–,–,–,–,–,21.8
CCOc1cc(CNc2ccc(N3CCN(C(C)=O)CC3)cc2)cc(Br)c1OC,–,–,–,–,22.1,–
Cc1cc(C)c(C(=O)CSc2nnc(-c3ccccc3Br)o2)cc1C,–,–,·,·,–,27
O=C(N/N=C/c1cn(-c2ccccc2)nc1-c1cccnc1)c1cccnc1,–,–,–,2335,–,–
O=C(Nc1ccc(F)cc1)C1=CC(=O)N2CCN=C2S1,–,–,–,–,–,–
CCOC(=O)c1sc(N2C(=O)C(O)=C(C(=O)c3ccco3)C2c2ccccc2)nc1C (configuration not stated),–,–,·,·,–,–
COc1ccc(/C(O)=C2\C(=O)C(=O)N(c3cc(C)on3)C2c2cccc(OC)c2OC)cc1C (configuration not stated),–,2062,·,·,–,–
CCOC(=O)c1c(NC(=O)CSc2nc3ccccc3s2)sc(C(C)=O)c1C,–,2122,·,·,–,–
COc1ccccc1OCc1nc2ccccc2[nH]1,–,–,·,·,23.3,–
O=C(O)Cc1ccc(C(=O)c2ccc(Cl)cc2Cl)s1,–,–,–,–,–,–
COc1ccc(OC)c(-c2csc(NC(=O)c3ccc4c(c3)OCO4)n2)c1,–,–,2559,–,–,–
CC(C)NC(=O)NC(=O)CSc1ccccc1F,38.2,–,3589,–,–,–
Cn1c(=O)cc(OCCCC(=O)N2CCCCC2)c2ccccc21,–,–,·,·,–,–
CC(C)(C)c1ccccc1NC(=O)c1c(O)c2cccc3c2n(c1=O)CC3,–,–,2335,–,–,–
CCc1ccc(OCC(=O)NNC(=O)CSc2ncnc3sc(C)c(C)c23)cc1,–,–,·,·,–,54.5
COc1cc(CNc2ccc(N3CCCC3)cc2)cc(Cl)c1OC,–,–,–,–,–,–
COc1ccc(NC(=O)CSc2ccc3c4c(cccc24)C(=O)c2ccccc2-3)cc1,42.8,–,·,·,–,–
COC(=O)c1c(NC(=O)COC(=O)[C@@H](NS(=O)(=O)c2ccc(C)cc2)C(C)C)sc2c1CCC2,–,–,–,2338,–,–
CCOC(=O)c1c(-c2ccccc2)csc1NC(=O)c1cc(S(=O)(=O)N2CCOCC2)ccc1C,–,–,2203,–,–,–
Cc1[nH]nc2c1C(c1ccc(-c3ccc(Cl)cc3)o1)C(C#N)=C(N)O2 (configuration not stated),–,–,–,–,22.8,–
CCC(=O)Nc1ccc(C(=O)N/N=C/c2ccc([N+](=O)[O-])cc2)cc1,–,–,–,2345,–,–
CCCCOc1ccc(C(=O)N/C(=C/C=C/c2ccccc2)C(=O)O)cc1,29.7,–,–,–,–,–
CC1CCCN(C(=O)c2ccc3c(c2NCCO)C(=O)c2ccccc2C3=O)C1 (configuration not stated),–,–,·,·,–,–
Cc1ccc(C)c(N2CCN(C(=O)c3csc4ccccc34)CC2)c1,–,–,–,–,–,–
SMILES,PPARg SRC3 recr,SRC2 TRFRET art,SRC3 TRFRET art,SRC1 TRFRET art,PPARg SRC-2 ag,PPARg SRC-1 ag
CCOc1ccccc1NC(=S)N1CCN(c2nc(-c3ccc(F)cc3)cs2)CC1,–,2063,2234,2465,–,–
Cc1ccc(NC(=O)C2(NC(=O)c3ccccn3)CCCCC2)cc1Br,–,–,–,–,–,–
Cn1c(C(=O)NCCCN2CCN(c3ccccc3F)CC2)cc2c(=O)n(C)c3ccccc3c21,–,–,·,·,–,–
CC(C)C(=O)Nc1ccc(S(=O)(=O)Nc2nccc(/C=C/c3ccccc3)n2)cc1,–,–,–,–,–,–
Cc1c(Cl)c([N+](=O)[O-])nn1CCCC(=O)NCCc1ccccc1,–,–,–,–,–,–
COc1ccc(-c2nc(-c3ccc(NC(=O)c4ccc(Br)o4)cc3)no2)cc1OC,30.2,–,·,·,–,–
CCOc1ccc(CCNC(=O)CSc2nn(-c3ccc(C)c(Cl)c3)c(=S)s2)cc1OCC,–,–,–,2577,–,30
COC(=O)CN(n1cnnc1)S(=O)(=O)c1ccc(C)cc1,–,–,·,·,–,–
COc1ccc(CCCc2n[nH]c(=S)o2)cc1,–,2009,–,–,–,–
CCOC(=O)c1sc(=NC(=O)c2cccc(OC)c2)n(C)c1C,–,–,·,·,–,80
C=CCn1c2ccccc2c2nnc(SC(CC)C(=O)Nc3sc4c(c3C#N)CCCC4)nc21 (configuration not stated),–,–,·,·,–,–
O=C(Nc1cccc(Br)c1)c1ccc(OC2CSC2)cc1,–,–,–,–,–,–
CCOC(=O)c1[nH]ncc1CN1CCCC(C(=O)c2ccc(C(C)(C)C)cc2)C1 (configuration not stated),–,–,–,–,–,–
Nc1ccccc1C#CCCCCO,–,–,2204,–,–,–
Cc1ccc2nc3sc(C(=O)NCc4ccco4)c(N)c3cc2c1,–,–,·,·,–,–
CCOc1ccc(CCNC(=O)CSc2nnnn2C)cc1OCC,–,–,–,–,–,–
CC(=O)Nc1ccc(Nc2nc(-c3ccccc3)nc3ccccc23)cc1,–,–,–,–,–,–
CN(C)c1ccc(N=C/C=C2\N(C)c3ccccc3C2(C)C)cc1,28,–,·,·,–,–
COC(=O)c1c(NC(=O)Cc2ccccc2)sc(C)c1C,–,–,·,·,–,–
O=C(NC1=NCCS1)C12CC3CC(CC(C3)C1)C2,–,–,–,–,–,–
COC(=O)c1ccccc1NC(=O)c1cn(-c2ccc(C)c(C)c2)c(=O)c2ccccc12,–,–,–,–,–,–
Cc1cc(C)nc(-n2ncc3c2CC(c2cccc(Cl)c2)CC3=O)n1 (configuration not stated),–,–,–,–,–,–
COc1ccc(N2CSC3=C(C#N)C(c4cccs4)CC(=O)N3C2)cc1 (configuration not stated),39,2277,·,·,29,30
Cn1ccnc1C1CCCCN1Cc1nc(-c2ccc3c(c2)OCO3)no1 (configuration not stated),–,–,–,3563,–,38.5
Cc1ccc2nc(-c3ccc(SCC(=O)O)nc3)[nH]c2c1,–,–,·,·,–,–
SMILES,PPARg SRC3 recr,SRC2 TRFRET art,SRC3 TRFRET art,SRC1 TRFRET art,PPARg SRC-2 ag,PPARg SRC-1 ag
Cc1cccc(N(CC(=O)N2CCOCC2)S(C)(=O)=O)c1C,–,–,·,·,–,–
O=C(CSc1ccc2nnc(-c3ccccn3)n2n1)NCc1ccc2c(c1)OCO2,–,1984,·,·,28.1,–
COc1ccc(C(=O)NCc2ccc3c(c2)cc(C)n3C)cc1OC,–,–,–,–,–,–
CCOC(=O)c1sc(=NC(=O)c2cccs2)n(C)c1C,–,–,–,–,–,–
O=C(c1cccc(C(F)(F)F)c1)N1CCN(c2cc(=O)[nH]nc2-c2ccccc2)CC1,33,–,·,·,–,–
O=C(C1=C[C@@H](c2ccc(C(F)(F)F)cc2)C[C@@H](OCc2ccc(CO)cc2)O1)N1CCOCC1,–,–,–,–,23.9,–
COc1ccc(-c2[nH]c3ccccc3c2SCCNC(=O)c2ccccc2)cc1,–,–,2781,–,24,–
CSC1=NCCN1C(=O)C12CC3CC(CC(C3)C1)C2,–,–,–,–,–,–

# Bioassay records deposited in PubChem BioAssay by The Scripps Research Institute Molecular Screening Center.
